# Assay results taken from ChEMBL document CHEMBL3433997, “St. Jude Leishmania screening dataset” (2016).
# Legend:
# Assay type in all cases: functional
# [1] = molecular target: Solute carrier family 2, facilitated glucose transporter member 1 (Homo sapiens) (UniProt P11166); experiment: ST_JUDE_LEISH: Cytotoxicity at 2uM final concentration against transgenic Leishmania Mexicana promastigotes LmGLUT1 that are glucose transport deficient and complemented with the human glucose transporter GLUT1. Activity is measured by DNA content using SYBR green in vitro
# Chain of Solute carrier family 2, facilitated glucose transporter member 1 (Homo sapiens) (P11166 whole entry): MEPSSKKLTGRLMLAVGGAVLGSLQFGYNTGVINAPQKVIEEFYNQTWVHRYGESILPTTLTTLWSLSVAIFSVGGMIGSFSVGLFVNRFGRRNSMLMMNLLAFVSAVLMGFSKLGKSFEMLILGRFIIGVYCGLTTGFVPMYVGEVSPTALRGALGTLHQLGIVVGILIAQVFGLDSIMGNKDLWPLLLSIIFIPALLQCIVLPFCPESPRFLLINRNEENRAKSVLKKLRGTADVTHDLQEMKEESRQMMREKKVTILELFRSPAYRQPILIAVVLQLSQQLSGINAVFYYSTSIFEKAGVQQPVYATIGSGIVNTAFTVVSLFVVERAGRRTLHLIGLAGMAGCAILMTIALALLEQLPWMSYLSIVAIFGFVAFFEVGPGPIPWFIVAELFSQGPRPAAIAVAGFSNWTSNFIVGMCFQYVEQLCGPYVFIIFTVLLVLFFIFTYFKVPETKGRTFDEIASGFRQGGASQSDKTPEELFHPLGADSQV
# [2] = molecular target: Hexose transporter 1 (Plasmodium falciparum) (UniProt O97467); experiment: ST_JUDE_LEISH: Cytotoxicity at 2uM final concentration against transgenic Leishmania Mexicana promastigotes LmPfHT that are glucose transport deficient and complemented with the Plasmodium falciparum hexose transporter. Activity is measured by DNA content using SYBR green in vitro
# [3] = molecular target: Glucose transporter (Leishmania mexicana) (UniProt O61059); experiment: ST_JUDE_LEISH: Cytotoxicity at 2uM final concentration against transgenic Leishmania Mexicana promastigotes LmGT2 that are glucose transport deficient and complemented with the L. Mexicana glucose transporter 2. Activity is measured by DNA content using SYBR green in vitro
SMILES,inhibition [1],inhibition [2],inhibition [3]
COc1ccccc1NC(=O)NC1CCN(CCCCCNC(=O)/C=C/c2ccc(Cl)c(Cl)c2)CC1,1.87%,2.75%,2.7%
N#Cc1cccc(C(=O)NC2CCN(CCCCCNC(=O)/C=C/c3ccc(Cl)c(Cl)c3)CC2)c1,5.7%,5.26%,7.61%
COc1ccc(Nc2nccc(NCCNC(=O)c3cc4ccccc4s3)n2)cc1,5.11%,3.59%,-0.64%
O=c1c(Br)c(C(F)(F)F)[nH]c2ccc(Oc3ccccc3)cc12,2.41%,2.75%,2.63%
CCCCCCCC/C=C\CCCCCCCC(=O)NCc1ccc(O)c(OC)c1,8.15%,7.4%,5.67%
O=S(=O)(NC1CCCCN(Cc2ccccc2O)C1)c1ccc(C(F)(F)F)cc1 (centres undefined),1.87%,4.93%,0.86%
CCc1sc(N2CCN(C)CC2)nc1C(=O)Nc1ccc(F)cc1C(F)(F)F,-1.9%,1.37%,-0.43%
N#Cc1ccc2c(c1)CCN(CCC1CCC(NC(=O)/C=C/c3c[nH]c4ccc(F)cc34)CC1)CC2 (centres undefined),0.97%,3.57%,2.6%
CN1CCc2cc(NC(=O)c3cc4ccccc4s3)cc(-c3ccccc3)c2CC1,97.2%,101%,95.9%
COc1cccc(C(=O)NCCc2cccc(Cl)c2)c1Oc1ccccc1,1.18%,2.48%,1.65%
COc1ccc(OC)c(NC(=O)c2c(-c3c(F)cccc3Cl)noc2C)c1,5.12%,3.64%,2.52%
CCCCCCCCn1c2c(c(=N)c3c1CCC3)CCCC2,94.4%,95.9%,92.6%
Cc1nc(N)nc(N)c1-c1ccc(Br)c(Br)c1,4.47%,4.38%,3.4%
O=c1cc(NCCCNCc2cc3ccc(Br)cc3s2)[nH]c2ccccc12,-0.97%,-0.27%,0.6%
N#Cc1ccc(C=NNc2nc3ccccc3[nH]2)cc1,3.61%,1.98%,-0.11%
COc1ccc(Oc2ccc(Nc3ccnc4ccc(C(F)(F)F)cc34)cc2)cc1OC,7.8%,6.26%,12.3%
CC(Cc1ccc(C(=O)Nc2ccc(CC(C)NCCc3cccc(Cl)c3)cc2)cc1)NCCc1ccc(C(F)(F)F)cc1 (centres undefined),56.4%,37.1%,48.1%
CC1(C)N=C(N)N=C(N)N1c1cccc(I)c1,0.23%,-0.04%,0.13%
COc1ccc(NC(=O)[C@H](Cc2ccccc2)Nc2cc(C)nc(NCCOc3ccccc3)n2)cc1,4.06%,2.78%,2.55%
Cc1cccc2nc(-c3cccc(-c4ccc(NC(=O)Nc5ccsc5)cc4)c3)[nH]c12,5%,4.66%,2.53%
Nc1ncnc2cc(-c3cccc(S(N)(=O)=O)c3)sc12,0.46%,3.15%,5.9%
CCN(CC)CCCC(C)Nc1c2cc(OC)ccc2nc2cc(Cl)c([N+](=O)[O-])cc12 (centres undefined),1.29%,0.73%,0.82%
O=c1cc(N2CCNCC2)c(Cl)nn1Cc1ccc(NS(=O)(=O)c2ccc(Oc3ccccc3)cc2)cc1,1.25%,3.7%,1.23%
CCCCC#Cc1cnc2nc(N)[nH]c(=O)c2n1,1.66%,1.03%,0.91%

SMILES,inhibition [1],inhibition [2],inhibition [3]
Cc1ccc(CCOCCCCCNCC(O)c2cc(Cl)c(N)c(Cl)c2)cc1 (centres undefined),1.04%,-1.13%,0.95%
Cc1[nH]c(C)c(-c2ccc(Oc3ccc(C(F)(F)F)cc3)cc2)c(=O)c1Br,3.22%,5.35%,3.05%
CC1(C)NC(N)=NC(=N)N1OCCCCOc1ccc(Cl)cc1C1CCCCC1,18%,26.4%,11.5%
C=C(NC(=O)C1CCCCC1)C(=O)OC,-0.71%,2.29%,0.41%
CS(=O)(=O)c1ccc2c(c1)CCN(CCC1CCC(NC(=O)C(=Cc3ccc(Cl)cc3Cl)c3ccc(-c4ccccc4)cc3)CC1)CC2 (centres undefined),-0.33%,3.12%,3.51%
CCCCCCOc1ccc(N2C(N)=NC(N)=NC2(C)C)cc1,1.45%,1.46%,0.46%
CCCCCCCc1c(C)nc2cccc(OC)c2c1O,47.3%,59.4%,33.9%
Nc1ccc2[nH]cc(C3CCN(CC4CCN(C(=O)/C=C/c5ccc(Cl)c(Cl)c5)CC4)CC3)c2n1,2.32%,1.93%,-0.49%
CC(=O)Nc1ccc(OCCCCCOc2ccc(NC(C)=O)cc2Cl)c(Cl)c1,1.91%,1.52%,1.13%
Oc1ccc(CCNc2nc(NCCCOc3cc(CN4CCCCC4)ccc3F)nc(N3CCNCC3)n2)cc1,1.98%,4.72%,5.14%
CC(Sc1nnc(-c2ccccc2Br)[nH]1)C(=O)Nc1ccc(F)cc1 (centres undefined),10.4%,9.07%,6.58%
CN1CCC(NCc2cccc(-c3ccc(S(=O)(=O)NCCN4CCCC4)s3)c2)CC1,4.8%,5.43%,0.76%
Cn1ccnc1CCC(=O)Nc1ccc(Cl)cc1C(=O)Nc1ccc(Cl)cc1,2.75%,1.39%,2.79%
Cc1nc2nc(N)nc(N)c2c(C)c1Cc1cccs1,1.85%,1.16%,2.44%
N#Cc1ccc(N/C(=N\c2ccc(-c3ccccc3)cc2)NCc2cccnc2)c(O)c1,6.14%,1.66%,5.44%
CCCC(C)Nc1nc(C)cc(N[C@@H](CC(C)C)C(=O)NC2CCCC2)n1 (some centres undefined),2.53%,4.34%,3.26%
Cn1nccc1C(=O)NCCNCc1ccc(-c2cccc(-c3nc4cc(C(F)(F)F)ccc4[nH]3)c2)cc1,0.63%,1.93%,2.51%
CCCCc1cc(NCc2ccncc2)nc(Nc2ccccc2)n1,13.6%,6.01%,4.07%
COc1cc(NC(=O)Nc2cccc3ccccc23)c(OC)cc1Cl,5.02%,5.78%,3.81%
N=C(N)Nc1ccc(OCCCCCOc2ccc(NC(=N)N)cc2)cc1,13.7%,20.2%,0.71%
Cc1cc(N[C@@H](Cc2ccccc2)C(=O)NCc2cccc(F)c2)nc(NCCc2ccc(F)cc2)n1,4.47%,2.55%,1.36%
CCCC(C)Nc1nc(C)cc(N[C@@H](CC(C)C)C(=O)NCc2cccc(F)c2)n1 (some centres undefined),4.43%,5.69%,3.7%
COc1ccc(Br)cc1/C=C/C(=O)Nc1ccc(C2CCCN(C)C2)cc1 (centres undefined),3.89%,2.73%,5.71%
Cc1cccc2nc(-c3cccc(-c4cccc(CN5CCN(c6ccc(C#N)cn6)CC5)c4)c3)[nH]c12,11.6%,10.3%,9.4%
